Results taken from PubChem BioAssay (NCI).
This is part of a sample that, as a whole, favours compounds with a hit. Of some 79,000 tested, about 15% had one in any assay. Unmarked numbers belong to inactive results. Active and inactive are the calls of the source. No stated cut-off is given here; in the data, active means growth inhibition above about 70%; inactive means the rest.

Legend:
[1] = NCI Yeast Anticancer Drug Screen. Data for the rad50 strain (AID 155);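 further: 0% = growth of vehicle-only cultures of the same strain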; settings: S. cerevisiae rad50 strain growth inhibition; at 50.0 µM; hits give high values
How it was run: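 A DNA repair-deficient yeast mutant serves as the test organism; compound-induced growth inhibition is calculated against vehicle-treated cells.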

[2] = NCI Yeast Anticancer Drug Screen. Data for the mec2-1 strain (AID 157); settings: S. cerevisiae mec2-1 strain, at 50.0 µM, hits give high values
How it was run: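 Using mec2-1 yeast: add compound, measure growth, express inhibition versus vehicle-treated cultures.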

[3] = NCI Yeast Anticancer Drug Screen. Data for the sgs1 mgt1 strain (AID 161);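 further: 0% = growth of cultures given vehicle only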; settings: S. cerevisiae sgs1 mgt1 strain, at 50.0 µM, hits give high values
How it was run: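 Growth of a repair-deficient yeast mutant was monitored after compound treatment and expressed as inhibition relative to vehicle-treated cultures.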

[4] = NCI Yeast Anticancer Drug Screen. Data for the cln2 rad14 strain (AID 165);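 further: 0% = growth equal to vehicle treated cultures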; settings: S. cerevisiae cln2 rad14 strain, at 50.0 µM, hits give high values
How it was run: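 Yeast strain cln2 rad14, bearing defects in cell cycle control and DNA repair, serves as the test system; values reflect growth inhibition compared with vehicle.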

[5] = NCI Yeast Anticancer Drug Screen. Data for the bub3 strain (AID 167); settings: S. cerevisiae bub3 mutant strain, at 50.0 µM, hits give high values
How it was run: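 Inhibition values come from growth of compound-treated mutant yeast normalised to vehicle-treated controls.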

[6] = NCI Yeast Anticancer Drug Screen. Data for the mlh1 rad18 strain (AID 175); settings: S. cerevisiae mlh1 rad18 strain growth inhibition; at 50.0 µM; hits give high values
How it was run: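 Steps: expose repair-defective yeast to compound; measure growth; express inhibition against vehicle-treated controls.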

SMILES | growth inhibition [1] [%] | growth inhibition [2] [%] | growth inhibition [3] [%] | growth inhibition [4] [%] | growth inhibition [5] [%] | growth inhibition [6]
O/N=C(/C(=N/O)c1ccccc1)c1ccccc1.O/N=C(/C(=N/O)c1ccccc1)c1ccccc1.[Ni] | -10.2 | -6.5 | 5.05 | -21.8 | 2.15 | -14.8%
CC(Cl)CN1CCN(CC(C)Cl)CC1 (stereo unspecified) | 2.95 | -16.7 | 34.4 | 4.4 | 31.9 | -10.3%
COC(=O)CCSP(=S)(Oc1ccccc1)Oc1ccccc1 | -0.2 | 7.85 | 12.3 | 4.25 | 36.5 | 9.1%
CCOP(=O)(OCC)OP(=O)(OCC)OCC | -9.35 | -29.6 | -42.7 | -10.1 | -49.4 | -13.4%
CC(=O)Cc1ccc2c(c1)OCO2 | 13.2 | -11.4 | -0.35 | 1.1 | -16.9 | 22.9%
Cc1c2ccccc2c(C)c2c1cc[n+]1ccccc21 | 14.1 | -1.35 | 15.2 | 0.05 | 1.05 | 1.8%
CC(C)(C)C1=C(Br)C(Br)(C(C)(C)C)OP1(=O)c1ccccc1 (stereo unspecified) | 7.9 | 8.55 | -22.9 | 5.75 | -5 | -27.5%
O=[As](O)(O)c1ccc(N=Nc2ccccc2)cc1 | -4.25 | -14.2 | -6.05 | -19.9 | 5.75 | -17.2%
C=C(C)C1(CCC)C(=O)NC(=S)NC1=O | 23.4 | 19.7 | 17.6 | 25.6 | 4.35 | 22.4%
ClCCN(CCCl)c1ccc2c(c1)Cc1cc(Br)ccc1-2 | 15 | 2 | 40.7 | 30.8 | 2.6 | 6.9%
CC1(C)CN=C(Nc2ccc(Cl)cc2)S1 | 13.9 | 1.45 | -12.1 | 13.5 | -10.7 | -31.2%
O=C1CCCN1 | -8.1 | -1.7 | 3.1 | -4.85 | -0.2 | -11.7%
Nc1ccc(Oc2ccc(N)cc2)cc1 | 3.1 | 10 | 14.6 | 11.7 | 12.4 | 26.1%
CC1(C)CN1C1=C(F)C(=O)C(N2CC2(C)C)=C(F)C1=O | 36.5 | 68.2 | 50.5 | 8.45 | 47.3 | 74.3% (active)
CCc1cc(C)cc2[n+]1CC=C2C | 6.45 | 5.1 | 6.85 | 21.7 | -0.7 | 14.5%
CC1=C(Cl)C=CP(=O)(Oc2ccccc2)C1 (stereo unspecified) | 19.5 | -14.4 | -12.2 | 29.2 | -5.6 | -8.15%
CO/C(=N/N1CC1C(F)(F)F)c1ccncc1 (stereo unspecified) | -34.8 | 19.2 | -51.9 | 11.8 | 1.65 | 8%
O=C(CCSCCC(=O)N/N=C/c1ccc(N(CCCl)CCCl)cc1)N/N=C\c1ccc(N(CCCl)CCCl)cc1 | 7 | 3.85 | 9.35 | -6.4 | -9.45 | 16.6%

SMILES | growth inhibition [1] [%] | growth inhibition [2] [%] | growth inhibition [3] [%] | growth inhibition [4] [%] | growth inhibition [5] [%] | growth inhibition [6]
CC[C@@H]1[C@H]2C[C@H]3[C@@H]4N(C)c5ccccc5[C@]45C[C@@H](C2[C@H]5O)N3[C@H]1O (stereo partly specified) | -12.4 | -6.15 | -5.15 | 5.05 | -13.7 | 15.6%
[Cu].[NH2-].[NH2-].[NH2-].[NH2-] | -21.8 | -15.8 | -23.1 | -64.8 | -4.05 | -23.6%
O=C(Cc1ccccc1)OCC1CCCO1 (stereo unspecified) | 18.2 | -6.6 | -3.45 | -25.7 | -17.8 | 10.5%
CC1OC(OC2C(O)CC(OC3C(O)CC(OC4CCC5(C)C(CCC6C5CCC5(C)C(C7=CC(=O)OC7)C(O)CC65O)C4)OC3C)OC2C)CC(O)C1O (stereo unspecified) | -12.8 | 10.6 | -19.1 | -13.1 | -5.45 | 27.6%
Cc1cc(C)n(/C(N)=N/[N+](=O)[O-])n1 | -15.3 | -18.9 | 3.6 | 12.6 | 21.6 | 15.2%
CCOC(=N)N1[C@H](C)[C@@H]1C | 43.1 | -42.2 | -42.1 | -19 | -43.1 | -6.95%
c1ccc2c(C3NCCc4[nH]cnc43)cccc2c1 (stereo unspecified) | 3.7 | 1.85 | -9.45 | -18.3 | -32 | 4.65%
OCC1CCCN2CCCCC12 (stereo unspecified) | 1.2 | 0.35 | -4.2 | -39.1 | -20.4 | 7.35%
CC(=O)O[C@H]1CC[C@@]2(C)[C@H](CC[C@@H]3[C@@H]2CC[C@]2(C)[C@@H](c4ccc(=O)oc4)C[C@H]4O[C@]342)C1 | 53 | 7.05 | 29.5 | 13.9 | 8.45 | 17.4%
N#Cc1ccc(Cl)cc1 | 9.65 | -21.7 | 6.25 | -2.6 | -4.7 | 7.9%
Cc1ccc(OP(=O)(Oc2ccc(C)cc2)Oc2ccc(C)cc2)cc1.Cc1ccc(OP(=O)(Oc2ccc(C)cc2)Oc2ccc(C)cc2)cc1.Cc1ccc(OP(=O)(Oc2ccc(C)cc2)Oc2ccc(C)cc2)cc1.Cc1ccc(OP(=O)(Oc2ccc(C)cc2)Oc2ccc(C)cc2)cc1.[Nd+3].[O-][Cl+3]([O-])([O-])O | 34.4 | 23.7 | 37.8 | 27 | 52.8 | 25.7%
CC1CNCCN1c1ccc(Cl)cc1 (stereo unspecified) | 13.6 | -20.8 | 11.2 | 20.1 | 22.8 | 6.15%
O=C1NC(=S)NC(=O)C1=Cc1ccco1 | -4.55 | -19.9 | -17 | 27.6 | -11.2 | -19.6%
CCCC(=O)[O-].CCCC(=O)[O-].N.N.N.N.[Co+3].[O-][Cl+3]([O-])([O-])[O-] | -5.15 | -0.75 | -48 | 12.3 | -5.1 | -12.6%
CCOP(=O)(O)SP(=O)(O)OCC.[Zn+2] | -13.9 | -11.8 | -7 | 2.9 | -5.45 | -0.35%
O=C(Cc1ccc2c(c1)OCO2)c1cn(C(=O)Cc2ccc3c(c2)OCO3)c2ccccc12 | 18.7 | 5.9 | 5.4 | 14.8 | 0.35 | 26.4%
COC1C(OC(=O)c2ccc(C)[nH]2)C(O)C(Oc2ccc3c(O)c(NC(=O)c4ccc(O)c(CC=C(C)C)c4)c(=O)oc3c2Cl)OC1(C)C (stereo unspecified) | 44.2 | 25.9 | 23.8 | 50.6 | 35.9 | 33%
O=C1c2ccccc2OP(=O)(OCC(F)(F)F)OC1(C(F)(F)F)C(F)(F)F (stereo unspecified) | -21.4 | -54.7 | -15.2 | -65.5 | -41.5 | -22.8%
